# Experimental data from PMC11062922 (Nature Chemical Biology, 2023).
# Where two headings read alike, the source gives them in different places.
# Legend:
# RET = system: RET; parameters: species or system human, MV4-11 + K-562 + COLO205 + SK-N-BE2 + OVCAR-8; settings: read-out: apparent Kd, n = 1
# RIPK3 = system: RIPK3; parameters: species or system human, MV4-11 + K-562 + COLO205 + SK-N-BE2 + OVCAR-8; settings: read-out: apparent Kd, n = 1
# TNK1 = system: TNK1; parameters: species or system human, MV4-11 + K-562 + COLO205 + SK-N-BE2 + OVCAR-8; settings: read-out: apparent Kd, n = 1
# YES1 = system: YES1; parameters: species or system human, MV4-11 + K-562 + COLO205 + SK-N-BE2 + OVCAR-8; settings: read-out: apparent Kd, n = 1
# AAK1 = system: AAK1; parameters: species or system human, MV4-11 + K-562 + COLO205 + SK-N-BE2 + OVCAR-8; settings: read-out: apparent Kd, compound concentrations: 100 nM and 1000 nM (sheet 'Samples'), n = 1
# Q6ZSR9 = Q6ZSR9 (human, UniProt Q6ZSR9); parameters: species or system MV4-11 + K-562 + COLO205 + SK-N-BE2 + OVCAR-8; settings: read-out: apparent Kd, compound concentrations: 100 nM and 1000 nM (sheet 'Samples'), n = 1
# CLK1 = system: CLK1; parameters: species or system human, MV4-11 + K-562 + COLO205 + SK-N-BE2 + OVCAR-8; settings: read-out: apparent Kd, compound concentrations: 100 nM and 1000 nM (sheet 'Samples'), n = 1
# CLK4 = system: CLK4; parameters: species or system human, MV4-11 + K-562 + COLO205 + SK-N-BE2 + OVCAR-8; settings: read-out: apparent Kd, compound concentrations: 100 nM and 1000 nM (sheet 'Samples'), n = 1
# CSNK2A1;CSNK2A3 = system: CSNK2A1;CSNK2A3; parameters: species or system human, MV4-11 + K-562 + COLO205 + SK-N-BE2 + OVCAR-8; settings: read-out: apparent Kd, compound concentrations: 100 nM and 1000 nM (sheet 'Samples'), n = 1
# CSNK2A2 = system: CSNK2A2; parameters: species or system human, MV4-11 + K-562 + COLO205 + SK-N-BE2 + OVCAR-8; settings: read-out: apparent Kd, compound concentrations: 100 nM and 1000 nM (sheet 'Samples'), n = 1
# ABL1 = system: ABL1; parameters: species or system human, MV4-11 + K-562 + COLO205 + SK-N-BE2 + OVCAR-8; settings: read-out: apparent Kd, n = 1
# ABL2 = system: ABL2; parameters: species or system human, MV4-11 + K-562 + COLO205 + SK-N-BE2 + OVCAR-8; settings: read-out: apparent Kd, n = 1
# BCR = system: BCR; parameters: species or system human, MV4-11 + K-562 + COLO205 + SK-N-BE2 + OVCAR-8; settings: read-out: apparent Kd, compound concentrations: 100 nM and 1000 nM (sheet 'Samples'), n = 1
# FYN = system: FYN; parameters: species or system human, MV4-11 + K-562 + COLO205 + SK-N-BE2 + OVCAR-8; settings: read-out: apparent Kd, compound concentrations: 100 nM and 1000 nM (sheet 'Samples'), n = 1
# HCK = system: HCK; parameters: species or system human, MV4-11 + K-562 + COLO205 + SK-N-BE2 + OVCAR-8; settings: read-out: apparent Kd, compound concentrations: 100 nM and 1000 nM (sheet 'Samples'), n = 1
# LCK = system: LCK; parameters: species or system human, MV4-11 + K-562 + COLO205 + SK-N-BE2 + OVCAR-8; settings: read-out: apparent Kd, n = 1
# PTK6 = system: PTK6; parameters: species or system human, MV4-11 + K-562 + COLO205 + SK-N-BE2 + OVCAR-8; settings: read-out: apparent Kd, n = 1
# GAK = system: GAK; parameters: species or system human, MV4-11 + K-562 + COLO205 + SK-N-BE2 + OVCAR-8; settings: read-out: apparent Kd, compound concentrations: 100 nM and 1000 nM (sheet 'Samples'), n = 1
# RIPK2 = system: RIPK2; parameters: species or system human, MV4-11 + K-562 + COLO205 + SK-N-BE2 + OVCAR-8; settings: read-out: apparent Kd, n = 1
# [1] = compound concentrations:100 nM and 1000 nM (sheet 'Samples')
# Chain of Q6ZSR9 (Q6ZSR9 whole entry, looked up): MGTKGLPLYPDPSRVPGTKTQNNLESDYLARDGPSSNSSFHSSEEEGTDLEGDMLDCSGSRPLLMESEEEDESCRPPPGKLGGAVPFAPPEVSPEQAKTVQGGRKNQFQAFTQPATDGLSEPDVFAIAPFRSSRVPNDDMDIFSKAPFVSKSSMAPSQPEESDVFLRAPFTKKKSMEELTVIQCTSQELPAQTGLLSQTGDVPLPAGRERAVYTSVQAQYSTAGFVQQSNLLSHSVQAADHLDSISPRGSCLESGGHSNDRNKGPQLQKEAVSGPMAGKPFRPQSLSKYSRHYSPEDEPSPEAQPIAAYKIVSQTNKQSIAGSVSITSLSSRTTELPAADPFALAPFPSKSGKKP
smiles,measurement,setting,value
CS(=O)(=O)Cc1ccc(Nc2nccc(-c3c(-c4cccc(NC(=O)C5CCCCC5)c4)nn4ncccc34)n2)cc1 [GSK350559A],potency estimated from few doses,RET; [1],1370 nM
same,potency estimated from few doses,RIPK3; [1],1130 nM
same,potency estimated from few doses,TNK1; [1],261 nM
same,potency estimated from few doses,YES1; [1],461 nM
COc1cc(Nc2nccc(N3CCC(NC(=O)c4cccc(C#N)c4)C3)n2)cc(OC)c1OC (stereo not drawn) [GSK1379751A],potency estimated from few doses,AAK1; CATDS: 0.20949591044902,786 nM
same,potency estimated from few doses,Q6ZSR9; CATDS: 0.206433255862257,810 nM
COc1ccccc1CNC1=NC(=O)/C(=C/c2ccc3ncccc3c2)S1 [RO4503315-000],potency estimated from few doses,AAK1; CATDS: 7.6030940071323702E-2,908 nM
same,potency estimated from few doses,CLK1; CATDS: 0.30628277203205201,30.8 nM
same,potency estimated from few doses,CLK4; CATDS: 0.47450505844259699,14.8 nM
same,potency estimated from few doses,CSNK2A1;CSNK2A3; CATDS: 0.129899516900844,197 nM
same,potency estimated from few doses,CSNK2A2; CATDS: 0.121862828094444,231 nM
same,potency estimated from few doses,Q6ZSR9; CATDS: 7.7270195347091397E-2,858 nM
CNC(=O)c1ccccc1Nc1nc(Nc2cccc(CS(C)(=O)=O)c2)ncc1C.O=CO [GSK1520489A],potency estimated from few doses,"ABL1; compound concentrations: 100 nM and 1000 nM (sheet 'Samples'), CATDS: 1.34944121173274E-2",401 nM
same,potency estimated from few doses,"ABL2; compound concentrations: 100 nM and 1000 nM (sheet 'Samples'), CATDS: 1.36244790700583E-2",389 nM
same,potency estimated from few doses,BCR; CATDS: 1.52044449937046E-2,280 nM
same,potency estimated from few doses,CLK1; CATDS: 2.0431825511786902E-2,131 nM
same,potency estimated from few doses,CLK4; CATDS: 1.6424162942173099E-2,226 nM
same,potency estimated from few doses,CSNK2A1;CSNK2A3; CATDS: 1.12264805832196E-2,773 nM
same,potency estimated from few doses,CSNK2A2; CATDS: 1.1107914266042299E-2,807 nM
same,potency estimated from few doses,FYN; CATDS: 1.4785651294397E-2,304 nM
same,potency estimated from few doses,HCK; CATDS: 2.2518734177974401E-2,105 nM
same,potency estimated from few doses,"LCK; compound concentrations: 100 nM and 1000 nM (sheet 'Samples'), CATDS: 2.8625863065429399E-2",63 nM
same,potency estimated from few doses,"PTK6; compound concentrations: 100 nM and 1000 nM (sheet 'Samples'), CATDS: 5.57669232791278E-2",19.7 nM
same,potency estimated from few doses,Q6ZSR9; CATDS: 1.0084125464563E-2,1260 nM
same,potency estimated from few doses,"RET; compound concentrations: 100 nM and 1000 nM (sheet 'Samples'), CATDS: 2.6340417566827701E-2",74.6 nM
same,potency estimated from few doses,"TNK1; compound concentrations: 100 nM and 1000 nM (sheet 'Samples'), CATDS: 3.8833580007227697E-2",35.6 nM
same,potency estimated from few doses,"YES1; compound concentrations: 100 nM and 1000 nM (sheet 'Samples'), CATDS: 2.28565858871594E-2",101 nM
Cn1cc(-c2ccc3c(c2)CCN3C(=O)Cc2cccc(Cl)c2)c2c(N)ncnc21 [GSK2606590A],potency estimated from few doses,"ABL1; compound concentrations: 100 nM and 1000 nM (sheet 'Samples'), CATDS: 0.26932988266552799",1720 nM
CN1CCN(Cc2ccc(NC(=O)Nc3ccc(N(C)c4ccnc(Nc5ccc(CS(C)(=O)=O)cc5)n4)cc3)cc2)CC1.Cl [GW827654A],potency estimated from few doses,"ABL1; compound concentrations: 100 nM and 1000 nM (sheet 'Samples'), CATDS: 3.4576588551286799E-2",1820 nM
same,potency estimated from few doses,"ABL2; compound concentrations: 100 nM and 1000 nM (sheet 'Samples'), CATDS: 5.6323659121428699E-2",400 nM
same,potency estimated from few doses,BCR; CATDS: 3.6645994259317798E-2,1440 nM
same,potency estimated from few doses,Q6ZSR9; CATDS: 3.5510221653806698E-2,1630 nM
same,potency estimated from few doses,"RET; compound concentrations: 100 nM and 1000 nM (sheet 'Samples'), CATDS: 0.30394920877794601",22.8 nM
same,potency estimated from few doses,"TNK1; compound concentrations: 100 nM and 1000 nM (sheet 'Samples'), CATDS: 0.12102048296208601",87.9 nM
CN1CCN(Cc2ccc(-c3ccc4c(Nc5ccc(Oc6ccccn6)cc5)ccnc4c3)o2)CC1 [GW567140X],potency estimated from few doses,"ABL1; compound concentrations: 100 nM and 1000 nM (sheet 'Samples'), CATDS: 9.3195013096343204E-2",147 nM
same,potency estimated from few doses,FYN; CATDS: 4.4615082678796297E-2,675 nM
same,potency estimated from few doses,GAK; CATDS: 3.56871929379163E-2,1320 nM
same,potency estimated from few doses,HCK; CATDS: 0.15093661180131901,68.5 nM
same,potency estimated from few doses,"LCK; compound concentrations: 100 nM and 1000 nM (sheet 'Samples'), CATDS: 4.8128660017474401E-2",557 nM
same,potency estimated from few doses,"PTK6; compound concentrations: 100 nM and 1000 nM (sheet 'Samples'), CATDS: 6.5275116077435802E-2",284 nM
same,potency estimated from few doses,"RIPK2; compound concentrations: 100 nM and 1000 nM (sheet 'Samples'), CATDS: 0.141504972954966",75.4 nM
same,potency estimated from few doses,"RIPK3; compound concentrations: 100 nM and 1000 nM (sheet 'Samples'), CATDS: 4.8755783013644902E-2",540 nM
same,potency estimated from few doses,"YES1; compound concentrations: 100 nM and 1000 nM (sheet 'Samples'), CATDS: 6.0479326827192301E-2",332 nM
Cn1cc(-c2cnc(N)c3c(-c4ccc5c(c4)CCN5C(=O)Cc4ccccc4)csc23)cn1 [GSK2593074A],potency estimated from few doses,ABL1; [1],563 nM
same,potency estimated from few doses,ABL2; [1],641 nM
same,potency estimated from few doses,LCK; [1],554 nM
same,potency estimated from few doses,PTK6; [1],1340 nM
same,potency estimated from few doses,RIPK2; [1],120 nM
N#Cc1cnc2cc(-c3cnc(CNCCN4CCOCC4)s3)ccc2c1Nc1ccc(Oc2ccccc2)cc1 [GW664114X],potency estimated from few doses,"ABL1; compound concentrations: 100 nM and 1000 nM (sheet 'Samples'), CATDS: 4.8325821133258902E-2",1130 nM
same,potency estimated from few doses,FYN; CATDS: 5.3110051753070202E-2,831 nM
same,potency estimated from few doses,HCK; CATDS: 0.211931822213385,69.1 nM
same,potency estimated from few doses,"LCK; compound concentrations: 100 nM and 1000 nM (sheet 'Samples'), CATDS: 5.7694634687651798E-2",657 nM
same,potency estimated from few doses,"YES1; compound concentrations: 100 nM and 1000 nM (sheet 'Samples'), CATDS: 7.4593421105350805E-2",361 nM
CN(C)Cc1ccc(-c2ccc3c(Nc4ccc(Oc5ccccn5)cc4)ccnc3c2)o1 [GW567148X],potency estimated from few doses,"ABL1; compound concentrations: 100 nM and 1000 nM (sheet 'Samples'), CATDS: 2.6696820742308999E-2",474 nM
same,potency estimated from few doses,"ABL2; compound concentrations: 100 nM and 1000 nM (sheet 'Samples'), CATDS: 2.2474655179730001E-2",716 nM
same,potency estimated from few doses,BCR; CATDS: 2.3050499166144999E-2,671 nM
same,potency estimated from few doses,CLK1; CATDS: 1.75413407111282E-2,1550 nM
same,potency estimated from few doses,FYN; CATDS: 2.9409133210556101E-2,385 nM
same,potency estimated from few doses,GAK; CATDS: 2.37556853543167E-2,622 nM
same,potency estimated from few doses,HCK; CATDS: 0.14804740289448201,30.7 nM
same,potency estimated from few doses,"LCK; compound concentrations: 100 nM and 1000 nM (sheet 'Samples'), CATDS: 3.1046843535100802E-2",345 nM
same,potency estimated from few doses,"PTK6; compound concentrations: 100 nM and 1000 nM (sheet 'Samples'), CATDS: 5.2806540733476098E-2",134 nM
same,potency estimated from few doses,"RIPK2; compound concentrations: 100 nM and 1000 nM (sheet 'Samples'), CATDS: 9.2431358445575804E-2",57.7 nM
same,potency estimated from few doses,"RIPK3; compound concentrations: 100 nM and 1000 nM (sheet 'Samples'), CATDS: 2.29584105489756E-2",678 nM
same,potency estimated from few doses,"TNK1; compound concentrations: 100 nM and 1000 nM (sheet 'Samples'), CATDS: 3.2421651582332497E-2",316 nM
same,potency estimated from few doses,"YES1; compound concentrations: 100 nM and 1000 nM (sheet 'Samples'), CATDS: 6.4400674253028201E-2",97.8 nM
